# Test results reported in ChEMBL document CHEMBL4513216, “Probing the Open Global Health Chemical Diversity Library for Multistage-Active Starting Points for Next-Generation Antimalarials” (ACS Infect Dis, 2020).
# Among all 69,000 compounds or so, about 8,600 (12%) showed an effect of 50% or more. The full list was thinned out, with strong results kept by preference.
# Test system: Plasmodium berghei
# Assay: Screen against P. berghei liver stage (PbLuc), transformed with Luciferase, at 10uM
# Assay type: functional, HepG2
# Conditions: tested at 10 uM
row,Structure (SMILES),INHIBITION [%]
1,Cc1nc(CCNC(=O)C2CC(=O)N(C(C)C)C2)sc1C (stereo not given),22.3
2,CC(C)CC(=O)N1CCCC2(CC(C(=O)Nc3ccccc3)=NO2)C1 (stereo not given),3.58
3,COCc1ccc(C(=O)N2CCC(c3cc4nccnc4[nH]3)CC2)cc1,66.5
4,OCCN1CCN(Cc2coc(-c3ccccc3)n2)CC1,59
5,CCOc1ncccc1C(=O)NC1CCCN(c2ncccn2)C1 (stereo not given),-39.7
6,CCOC1CCN(CCc2nc(-c3cccc(Cl)c3)no2)CC1,46.3
7,CCCc1nc(CNc2cc(CS(C)(=O)=O)ccc2Cl)no1,52.2
8,CCN(C)C(=O)c1cccc(S(=O)(=O)NCCc2csc(N)n2)c1,48
9,CC(=O)N1CCOC(c2nc(N(C)C)ncc2-c2cccc(F)c2)C1 (stereo not given),9.93
10,c1ccc(-c2cc(CN3C[C@H]4CC[C@H]3C4)on2)cc1,-0.27
11,CC(C)c1nccn1C1CCCN(C(=O)CCc2cscn2)C1 (stereo not given),62.1
12,CCc1nc(C2CCCN(C(=O)c3cccc(Cl)c3)C2)no1 (stereo not given),-19.9
13,Cc1noc(C)c1C(=O)N(C)C(C)c1ccncc1 (stereo not given),17.5
14,O=C(OCC1CCN(c2ccccc2)C1)c1cscn1 (stereo not given),51.7
15,CN1CCN(C(=O)c2cccc(CN3CCOCC3)c2)CC1,22.3
16,CN(C)Cc1cccc(-c2cccnc2C(=O)NCc2ccco2)c1,2.7
17,CCCC(=O)N1CCC(c2cc3n(n2)[C@@H](C(F)(F)F)C[C@@H](C)N3)CC1,36.4
18,O=S(=O)(c1ccccc1)N1CCC2(CCCN2Cc2cccc(Cl)c2)C1 (stereo not given),61.8
19,CN(C)C1CCN(c2cc(-c3ccccc3)nc3ccnn23)C1 (stereo not given),74.9
20,O=C(NCCN1CCNC1=O)c1cnc(-c2cccnc2)nc1,15.64
21,Cc1nc(-c2ccsc2)ccc1C(=O)N(C)CC(F)(F)F,-4.12
22,CCN(CCS(=O)(=O)c1ccc(Cl)cc1)Cc1ccc(OC)c(OC)c1,70.5
23,CCC(=O)N1CC[C@H]2[C@H](C[C@@H](CN3CCCC3)N2c2nccs2)C1,-0.284
24,O=C(Cc1ccsc1)N1CCC(c2ccncc2)CC1,45.2

row,Structure (SMILES),INHIBITION [%]
1,CC(=O)N1CCN(CCNS(=O)(=O)c2cc(F)ccc2C)CC1,17.1
2,Cc1ccc(CC(=O)N2CCCC(c3ccn[nH]3)C2)cn1 (stereo not given),22.965
3,Cc1ccc(S(=O)(=O)N2CCN(CCC(N)=O)CC2)s1,38.8
4,CC(C)[C@@H]1CN(C(=O)C2(c3ccccc3)CC2)C[C@H]1C(=O)O,50.1
5,Cc1ncsc1CCN(C)C(=O)CN1CCCCC1=O,39.4
6,Cc1[nH]ccc1C(=O)N1CCCN1C(=O)OC(C)(C)C,14.3
7,CCOCCNC(=O)c1cnc(Sc2nccn2C)c(Cl)c1,50.8
8,CS(=O)(=O)NCc1nnc2n1CCN(Cc1cccs1)CC2,34.6
9,Cc1ccnc(C2CCN(c3ccnc(C)n3)C2)n1 (stereo not given),10.9
10,COc1c(CNCc2ccc(S(C)(=O)=O)cc2)c(C)nn1C,-31.8
11,CC(C)C(=O)Nc1cccc(CNC(=O)CSCc2ccccn2)c1,24.2
12,CN1CCOC(CNCc2cccc(OCC(F)(F)F)c2)C1 (stereo not given),21.7
13,Cc1c(CN2CCCC(C(=O)Nc3ccccc3)C2)cc(C#N)n1C (stereo not given),74
14,CN1CCOCC2(CCCN(C(=O)c3ccccc3F)C2)C1 (stereo not given),34.6
15,CCn1nc(C)c2c1cnn2CC(=O)Nc1ccc(OC)cc1C,45.4
16,O=C(NCCCO)NCCc1cc(F)ccc1F,22.6
17,CCc1ccc(C2NCCc3cc4c(cc32)OCCO4)cc1 (stereo not given),51.5
18,Cn1c(CN2CCCCC2)nnc1C1CCCN(c2ccncc2F)C1 (stereo not given),-2.43
19,Cn1cccc1C(=O)NCc1cn2c(n1)CN(Cc1ccccn1)CC2,-37.6
20,Cc1noc(C)c1C(=O)N(C)C(C)c1ccc(S(C)(=O)=O)cc1 (stereo not given),10.7
21,Cc1cccc(C(=O)N2CC(=O)N(c3ccccc3Cl)CC2C)n1 (stereo not given),28.2
22,Cc1ccc(CNCc2cccc3cn[nH]c23)c(OC2CCOC2)c1 (stereo not given),66
23,Cn1c(=O)c2cc(C(=O)NCCc3ccccc3)ccc2n(C)c1=O,-0.371
24,CNc1nc(CNC(=O)Nc2cccc(Cl)c2Cl)cs1,-15.467

row,Structure (SMILES),INHIBITION [%]
1,CS(=O)(=O)c1ccc(NC(=O)CSc2ccc3c(c2)CCC3)cc1,31.2
2,Cn1c(-c2ccc(F)cc2)cn2cc(C(=O)N3CC[C@@H](O)C3)nc2c1=O,40.7
3,CSc1ncc(CNC(C)c2cnn(-c3ccccc3)c2C)cn1 (stereo not given),36.7
4,O=C(NCCCO)c1nnsc1-c1ccccc1,46.6
5,O=C(NCCNc1ncccn1)N1CCN(C2CCCC2)CC1,21.6
6,CCCc1nnc(N2C[C@@H](C)[C@@](C)(O)C2)s1,9.96
7,CS(=O)(=O)N1CCC(Nc2ccc(C#N)c(C(F)(F)F)c2)CC1,-11.7
8,CC(C)CC(=O)N1C[C@@H]2CCN(c3cnccn3)C[C@@H]2C1,3.81
9,Cn1cnc2c1CCN(Cc1csc(-c3ccco3)n1)C2,5.8
10,O=C1[C@H]2CN(S(=O)(=O)c3ccccc3)C[C@H]2CN1Cc1cccnc1,-29
11,Cc1ccc(C2CSCCN2C(=O)c2cnsn2)o1 (stereo not given),8.46
12,N#CC1(C(=O)N2CCOC(c3ccc(F)cc3)C2)CCCC1 (stereo not given),54.2
13,OCCOCCNCC1(c2ccc(F)cc2)CCOC1 (stereo not given),31.6
14,Cn1cc(C2CCCN2C(=O)c2ccc(NC3CC3)nc2)cn1 (stereo not given),22.25
15,Cc1nccn1CCC(=O)N1CCCN(c2ccccc2)CC1,28.7
16,CCn1cc(-c2cc(C(F)(F)F)nc(NC3CCCC3)n2)c(C)n1,68.7
17,COCCS(=O)(=O)Cc1nnnn1-c1ccccc1,26.9
18,CCN1CCC2(CN(C(=O)N(C)C)CC23CCNCC3)C1=O (stereo not given),-3.58
19,Cc1n[nH]c(C)c1CCc1nc(C2CC2)n[nH]1,50.7
20,CC(C)NC(=O)N1CC[C@@H]2CN(Cc3ccccc3)S(=O)(=O)[C@@H]2CC1,31.8
21,COc1cccc(OCC2CCCN(c3cc(C(N)=O)ccn3)C2)c1 (stereo not given),40.7
22,COCCN1C[C@@H]2CN(c3ncc(F)cn3)C[C@@H]2C1=O,53.4
23,O=C1CNc2ncnc(Nc3cnn(Cc4ccccc4)c3)c2N1,34.6
24,N#Cc1cc(F)ccc1Cn1cnc(C2CCC2)cc1=O,26.6

row,Structure (SMILES),INHIBITION [%]
1,Cc1ccc(N2C[C@H]3CCC[C@@H](CN(C)C)[C@H]3C2)nn1,-10.5
2,Cc1n[nH]c(C2CN(C(=O)CCc3cscn3)CCO2)n1 (stereo not given),40.75
3,CCn1ncc(NC(=O)CCn2ncc3c(Cl)cccc32)c1C,9.32
4,Cc1ccc(CN2CCc3c(nnn3C)C2COCc2ccccc2)s1 (stereo not given),59.3
5,CN(Cc1ccccc1)C(=O)CN1CCOC(Cn2cncn2)C1 (stereo not given),-9.37
6,c1cnc(NCC2Cn3nnc(-c4ccsc4)c3CO2)nc1 (stereo not given),45.1
7,O=C(Nc1ccccc1)C1=NOC2(CCCN(C(=O)C3CCCC3)C2)C1 (stereo not given),-31
8,Cc1ccccc1CC(=O)N1CC[C@@](O)(CNS(C)(=O)=O)[C@H](O)C1,0.301
9,COc1cc(C2SCC(=O)Nc3ccsc32)cc(OC)c1OC (stereo not given),29.4
10,N#Cc1c(Cl)nsc1NCc1ccc(N2CCCC(C(N)=O)C2)cc1 (stereo not given),26.6
11,Cc1ccc(-n2ncc(C(=O)NC3CC(C)(C)NC(C)(C)C3)c2N)cc1,-21.1
12,c1ccc(-c2cc(CNCCN3CCOCC3)c3nnnn3c2)cc1,5.11
13,CCn1c(C2CCNCC2)nn(CCCc2ccccc2)c1=O,52.1
14,CCc1noc(C(C)N2CCCN(Cc3noc(C4CC4)n3)CC2)n1 (stereo not given),15.7
15,CCCc1nc(N2CCN(CC)CC2)c2c(n1)c(C)nn2CC,33.5
16,Cc1ccccc1CSc1nc(N)cc(N2C[C@H](O)[C@@H](N(C)C)C2)n1,58.2
17,CN1CCC(N(C)C(=O)c2cnn(-c3cc(F)ccc3F)c2N)CC1,39.2
18,CC(=O)c1ccc(NCc2cc3n(n2)CCCN(S(C)(=O)=O)C3)nc1,50.3
19,CCOc1ccc(CN(CCC#N)CCN2CCOCC2)cc1OC,55.4
20,CN(CC1(CO)CCC1)c1nc2c(c(=O)[nH]1)Cc1ccccc1OC2,57.8
21,c1ccc2sc(N3CCN(c4ncnc5c4CCC5)CC3)nc2c1,79.9
22,O=C(CC1CCCC1)N1CCn2cc(Cn3cccn3)nc2C1,31.1
23,CO[C@@H]1CC[C@H]2[C@H]1OCCN2CCOCc1ccccc1,4.98
24,CN(C)C(=O)C1CN(Cc2ccccn2)CCN(S(C)(=O)=O)C1 (stereo not given),89.3

row,Structure (SMILES),INHIBITION [%]
1,COc1cc(CN(CCCN(C)C)Cc2ccccn2)cc2c1OCO2,18.9
2,Cc1nc(CCNCc2c(C)nn(C)c2N2CCOCC2)cs1,-1
3,CCN1CC2(CCN(CCOCCO)CC2)CC(c2ccccc2)C1=O (stereo not given),7.84
4,CC(C)C(=O)N1CCC(c2nc3c([nH]2)CCCNC3=O)CC1,25.9
5,Cn1cc(CNC2CCc3c(ccc(=O)n3Cc3ccncc3)C2)cn1 (stereo not given),42.1
6,CCCc1nc(N[C@H]2COC[C@@H]2N2CCCC2)c2cnn(C)c2n1,25.8
7,Cc1ccc(S(=O)(=O)c2ncccc2CN2CCN(CCO)CC2)cc1,68.4
8,O=C(NCc1nncn1C1CCCCC1)C1COc2ccccc2O1 (stereo not given),35.4
9,CN(C)CCN1CCC2(CCN(C(=O)c3cccnc3)CC2)C1=O,-23.3
10,NC(=O)c1cncc(N2CCN(Cc3cccc4nsnc34)CC2)n1,-47.8
11,CNC(=O)c1cccnc1N1CCC(OCc2ccccc2)CC1,6.11
12,COc1nc2c(cc1C(=O)NCc1nc(CSC)no1)CCC2,43.1
13,CC(C)(C)NC(=O)COc1ccc(CNCCOc2ccccn2)cc1,18.6
14,CN1CCN(Cc2nc3ccccc3[nH]2)[C@H]2CS(=O)(=O)C[C@H]21,-1.64
15,COC1[C@@H]2CC[C@H]1CN(c1nc(C)nc3ccsc13)C2 (stereo not given in full),43
16,CCS(=O)(=O)NCC(=O)NC1(C)CCc2ccccc2C1 (stereo not given),-9.39
17,O=C(c1ccc(F)cc1F)N(CC(F)(F)F)C1CCOCC1,3.04
18,CN(C)CCOCc1cncc2c1CCN(C1CCOCC1)C2,12.6
19,NCCn1cc(C(=O)N2CCNC(=O)C2c2cccc(F)c2)nn1 (stereo not given),-13.8
20,CCN1CCC(c2nc3ccc(NC(C)C)cn3n2)CC1,26.4
21,Cc1ccc(C(=O)N2CCC3(CC2)CC(c2ccccc2)C(=O)N3)cn1 (stereo not given),30.5
22,Cc1cc(C)n(CC2CN(Cc3nnc(C)o3)CCO2)n1 (stereo not given),5.1
23,O=C(O)c1ccc(C2CCCN(C(=O)c3ccc[nH]3)C2)cc1 (stereo not given),36.8
24,CN(C)C(=O)CN1C[C@H]2CC[C@@H](C1)N(Cc1cccc(Cl)c1Cl)C2,61.8
